Compound activity (PubChem)
GPR151 ag – human GPR151 activation; PathHunter beta-arrestin GPR151 cells, luminescence; activation, % at 11.2 µM; 650,000 tested, 1% active; AID 1508602; in the data active = activation above about 4.9%;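 note: 0% = median of compound wells and 100% = cells with positive control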
Target sequence (Q8TDV0 whole entry, looked up): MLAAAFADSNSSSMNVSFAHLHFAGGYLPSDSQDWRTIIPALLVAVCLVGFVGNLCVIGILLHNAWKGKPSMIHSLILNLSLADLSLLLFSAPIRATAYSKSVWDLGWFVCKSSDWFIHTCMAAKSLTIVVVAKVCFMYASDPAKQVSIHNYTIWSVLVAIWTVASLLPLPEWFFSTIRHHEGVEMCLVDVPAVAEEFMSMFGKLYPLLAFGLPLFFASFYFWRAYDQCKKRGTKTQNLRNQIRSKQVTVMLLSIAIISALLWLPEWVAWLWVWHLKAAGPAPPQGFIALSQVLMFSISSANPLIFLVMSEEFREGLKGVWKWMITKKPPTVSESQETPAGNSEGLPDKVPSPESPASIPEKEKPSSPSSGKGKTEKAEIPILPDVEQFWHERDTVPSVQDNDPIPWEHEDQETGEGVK
FBW7 act – human FBW7 E3 ligase activation, primary screen | AlphaScreen FBW7–phospho-cyclin E peptide binding, activator screen | normalized activity (activation), % at 26.1 µM | 650,000 tested, 0.13% active; in the data active = normalized activity above about 1.9%;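 note: purified mutant Fbw7 with reduced substrate affinity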
TEAD-YAP block – TEAD-YAP interaction inhibition | inhibition, % at 9.12 µM | AID 1259422 | 640,000 tested, 1.4% active | HEK-TIYL cells, TEAD-Gal4/YAP UAS-luciferase luminescence; in the data active = inhibition above about 32%;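 note: 0% = median of test compound wells and 100% = reference inhibitor wells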
MITF inh – blocks human microphthalmia-associated transcription factor; O75030; AlphaScreen MITF homodimerization, bead proximity signal; inhibition, % at 2.6 µM; 650,000 tested, 0.91% active; in the data active = inhibition above about 50%;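 note: 0% = vehicle wells with protein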
* marks the source's active call; other numbers are inactive results. Shown are actives, neighbours in structure and some others; about 3.5% of the full set was active somewhere.

SMILES	GPR151 ag	FBW7 act	TEAD-YAP block	MITF inh
CCOc1cc(C)c(C(C)C)cc1S(=O)(=O)N1CCN(C)CC1	2	0	2	5
COc1ccccc1/C=C1\C(=O)ON=C1C	2	0	-2	71*
CC(C)(C)C(=O)Nc1nc2c(F)cccc2s1	0	0	6	2
CCCNc1nccn2c(-c3cccc(NC(C)=O)c3)cnc12	-1	-1	69*	-14
CCOC(=O)c1cccc2c1N[C@@H](c1ccc(C(=O)O)cc1)[C@H]1CC=C[C@@H]21	0	-1	8	76*
CCOc1ccc(NC(=O)CSc2nc3cc4c(cc3c(=O)n2CCCCCC(=O)NCc2ccc(OC)cc2)OCO4)cc1	2	0	16	15
COC(=O)CCCNc1nncc(-c2ccc3c(c2)OCO3)n1	1	0	35*	2
O=C(NC1CC1)c1ccc2cncc(-c3ccccc3)c2n1	5	0	51*	5
O=C(O)Cn1cnc2sc3c(c2c1=O)CCC3	-1	-1	1	30
Cc1cccc(OCCOC(=O)c2ccc(S(C)(=O)=O)c([N+](=O)[O-])c2)c1	0	0	38*	7
O=C(CSc1nc2ccccc2c(=O)n1Cc1ccco1)N1CCCc2ccccc21	3	0	4	1
Cc1c(C(=O)NC2CCCCC2)sc2ncn(CC(=O)N3CCCCC3C)c(=O)c12 (stereo not given)	0	2.0*	0	22
COc1ccccc1N1C(=O)CC(S/C(N)=N/N=C(\C)c2ccc(O)cc2)C1=O (stereo not given)	0	0	-7	82*
c1ccc(C2CCC(=NNc3nc4ccccc4[nH]3)CC2)cc1 (stereo not given)	-1	0	33*	6
COc1cc(Nc2nc(Nc3ccccc3)nc3nc[nH]c23)cc(OC)c1OC	1	0	18	8
Cc1c(C)n2c3c(=O)n(CC(N)=O)c(=O)n(C)c3nc2n1Cc1ccccc1	-2	0	-11	-10
CCOc1ccc(NC(=O)C2=C(C)NC(=O)NC2c2ccccc2Cl)cc1 (stereo not given)	1	0	33*	-13
CCN(Cc1ccccc1)C(=O)Cn1ncc2c3ccccc3n(C)c2c1=O	0	0	-2	-10
Nc1c2ccccc2nc2ccccc12	0	1	74*	21
COc1ccc(C(=O)NNC(=O)CCN2CCN(c3ccccc3)CC2)cc1	1	0	1	-3
COc1cc(Nc2cc(Cl)ncn2)cc(OC)c1OC	1	0	8	-2
CC(C)CCOC(=O)C(=O)NN(C(=O)Nc1ccccc1)c1ccccc1	1	0	1	-5
Cc1cccc(N=c2sc(C3=c4ccccc4=NC3=O)c(O)n2-c2cccc(C)c2)c1	0	0	2	-3
CCOc1ccc(N=C2S/C(=C\c3ccccc3)C(=O)N2c2ccc(OCC)cc2)cc1	0	0	-7	15
O=C(CN1CCC(Cn2cnc3ccccc32)CC1)Nc1nc2ccc(F)cc2s1	1	0	56*	36
SMILES	GPR151 ag	FBW7 act	TEAD-YAP block	MITF inh
O=C(CSc1nnc2ccc(-c3ccncc3)nn12)Nc1ccc2c(c1)OCO2	0	0	7	1
O=C1c2ccccc2C(=O)N1c1ccc(Oc2ccccc2)cc1	0	0	13	-3
COc1ccc(S(=O)(=O)Oc2cc(C)cc(C)c2CN2CCOCC2)cc1	0	0	37*	-11
COc1ccc(S(=O)(=O)Oc2ccc(C=C3C(=O)NC(=O)NC3=O)cc2OC)cc1	0	0	53*	7
O=C(Nc1ccccc1)c1cc(Br)ccc1I	2	0	1	-3
COc1ccc([C@@H](C)NC(=O)CCC2(Cc3ccc(C)cc3)CCC(=O)N2)cc1 (stereo not given in full)	1	0	9	0
O=[N+]([O-])c1ccc(Sc2nnnn2-c2ccccc2)c2ccncc12	-1	0	50*	4
COc1ccc(N2CCN(c3ncnc4c3cnn4C)CC2)cc1	0	0	-4	0
COc1ccccc1N(C)S(=O)(=O)c1ccc(C)c(C(=O)O)c1	0	0	-6	18
CC1=CC(C)(C)N(S(=O)(=O)c2ccc(Cl)cc2)c2c(C)cc(C)cc21	0	0	-6	-4
O=C(c1ccc(-c2nc3ccccc3s2)s1)N1CCCC1	-3	0	89*	1
CCCC(=O)Nc1ccccc1-c1nc2cc3ccccc3cc2[nH]c1=O	1	0	55*	-1
O=C(Nc1nc2ccccc2[nH]1)c1ccc(F)cc1	-8	0	43*	7
Cc1nc(NC(=O)c2sc3ccccc3c2Cl)sc1C	-8	0	87*	7
CC(=O)Nc1cccc(-c2cnc3c(NCc4ccco4)nccn23)c1	2	2.3*	47*	12
CCc1cc2c(=O)c(-c3ccc4c(c3)OCCO4)coc2cc1OCC(=O)O	-1	0	87*	6
CCC(=O)Nc1ccc(-c2csc(-c3ccccc3)n2)cc1	-3	0	-75	-15
CCOC(=O)C1=NNC2C(=O)N(c3cc(C)ccc3C)C(=O)C12 (stereo not given)	2	0	-11	-13
COc1ccc(C2C(C#N)=C(N)Oc3c2sc2ccccc32)c(OC)c1 (stereo not given)	-1	0	64*	-3
COc1cc2nc(Oc3ccccc3)nc(Nc3ccc(N4CCOCC4)cc3)c2cc1OC	2	0	42*	1
Oc1cccc(-c2nc3ccccc3s2)c1	-4	0	92*	-5
CCn1nnc2c(Nc3cccc(C)c3)ncnc21	-3	0	-61	-1
O=C(CSc1nc2[nH]ncc2c(=O)n1-c1ccc(Br)cc1)Nc1ccc2c(c1)OCCO2	-2	0	42*	1
CCN1C(=O)CC(C(=O)Nc2ccc(Br)cc2)SC1=Nc1ccc(OC)cc1 (stereo not given)	1	0	34*	-12
Cc1ccc(S(=O)(=O)OCCC#N)cc1	-1	0	-2	16
COc1ccc(N2CCN(C(=O)c3ccc(CS(=O)c4ccc(C)cc4)o3)CC2)cc1 (stereo not given)	0	0	56*	-1
COc1c(O)ccc(/C=N/NC(=O)COc2c(C)ccc(C)c2C)c1[N+](=O)[O-]	0	0	54*	7
CC(=O)N1CCc2cc(Br)cc(S(=O)(=O)Nc3ccc(C)cc3)c21	2	0	-1	6
CC1CCCN(c2ncnc(N)c2[N+](=O)[O-])C1 (stereo not given)	0	0	62*	13
CCCNc1nc(NCCCN2CCCC2=O)nc2c1ncn2-c1ccsc1	-1	0	48*	8
